Data published in PubChem BioAssay (NCI).
Compounds without any hit were thinned out: in the full panel of roughly 83,000, 20% have a hit.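 The endpoint reported here, percent growth, reads 100 for growth as untreated, 0 for no net growth and -100 for all cells dead.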 Unmarked numbers belong to inactive results. Calls of active or inactive are those of the source. How the source made its calls: active means growth percent below 10; inactive means the rest.

Assays:
Assay in all cases: NCI-60 one-dose screen, 48 h (100 = growth as untreated, 0 = no growth, -100 = all killed)
Conditions in all cases: 10 µM unless noted
HCT-15 colon = system: HCT-15 colon
HT29 colon = system: HT29 colon
SNB-75 CNS = system: SNB-75 CNS
SNB-19 CNS = system: SNB-19 CNS
U251 CNS = system: U251 CNS
PC-3 prostate = system: PC-3 prostate
SK-MEL-5 melanoma = system: SK-MEL-5 melanoma
UACC-62 melanoma = system: UACC-62 melanoma
LOX IMVI melanoma = system: LOX IMVI melanoma
SK-MEL-28 melanoma = system: SK-MEL-28 melanoma

Compound	growth (HCT-15 colon) [%]	growth (HT29 colon)	growth (SNB-75 CNS)	growth (SNB-19 CNS) [%]	growth (U251 CNS)	growth (PC-3 prostate) [%]	growth (SK-MEL-5 melanoma)	growth (UACC-62 melanoma) [%]	growth (LOX IMVI melanoma) [%]	growth (SK-MEL-28 melanoma) [%]
CN[C@]1(c2ccccc2Cl)CCCC[C@H]1NCCCN1CCN(C)CC1	99	96%	82%	102	103%	91.5	97.7%	104	96.4	112
C[CH2][Sn]([Cl])([Cl])[CH2]C.Oc1ccccc1C=NCCN=Cc1ccccc1O	104	108%	121%	106	93.5%	89.8	99.5%	93.8	72.2	124
O=C1C(=Cc2cn(Cc3ccccc3)c3ccccc23)C(=O)N(Cc2ccccc2)C(=O)N1Cc1ccccc1	85.8	111%	45%	87.1	75.7%	90.3	104%	53.1	87.2	110
NC(=Nc1ccccc1)N[N+](=O)[O-]	105	100%	87.5%	96.9	111%	94.2	103%	94	103	105
CC(C)=CCC/C(C)=C/C=N\N=C(/N)N[N+](=O)[O-]	97.6	97.6%	89.8%	99.2	93.5%	97.6	98.8%	95.6	94.8	114
O=C(CN1CCN(C(=O)c2ccco2)CC1)Nc1ccc(Cl)cc1C(=O)c1ccccc1Cl	81.9	89.4%	67.8%	99.2	91.3%	73.9	51.1%	58.5	79.9	110
CCOC(=O)[C@@H](C)C[C@H](Cc1ccccc1)NC(=O)c1csc([C@@H](C[C@H](C(C)C)N(C)C(=O)CNC(=O)[C@H]2CCCCN2C)OC(C)=O)n1	12.8	4.5% (active)	-13.4% (active)	17.4	18.7%	22.7	13.5%	29.8	34.3	57.1
c1ccc(Nc2nc(-c3ccccc3)c[se]2)cc1	86.9	102%	83%	91.7	84.4%	83.6	89.2%	78.7	93.5	98.8
Nc1ccc(-c2nc3cc(F)ccc3[se]2)cc1F	52.8	61%	76.6%	95.3	87.2%	74.3	82.1%	71.9	88.2	115
COc1ccc(/C=C\c2cc(OC)c(OC)c(OC)c2)c(NS(=O)(=O)c2ccc(Cl)cc2)c1O	13.4	17.1%	18.9%	53.4	12.3%	26.1	-1.82% (active)	40.9	10.7	60.3
COC(=O)[C@@H](C)C[C@H](Cc1ccc(F)cc1)NC(=O)c1csc([C@@H](C[C@H](C(C)C)N(C)C(=O)[C@@H](NC(=O)[C@H]2CCCCN2C)C(C)C)OC(C)=O)n1	15.6	3.51% (active)	63.8%	36.6	6.95% (active)	28.4	-32.8% (active)	42.2	23.1	58.9
CCCCN1CCCC[C@@H]1C(=O)N[C@H](C(=O)N(C)[C@H](CCc1nc(C(=O)N[C@@H](Cc2ccccc2)C[C@H](C)C(=O)OC)cs1)C(C)C)[C@@H](C)CC	41.4	35.2%	70.3%	62.5	58.3%	40.8	34.8%	47	78.2	81.1
CN(C)C(=O)Oc1ccc(Br)cc1	105	109%	89%	107	98.3%	97.1	98.8%	113	96.4	104
